Assay results published in PubChem BioAssay (NCI).
This is part of a sample that, as a whole, favours compounds with a hit. Of some 83,000 tested, about 20% had one in any assay.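 Compound tested at a single concentration for 48 hours in 96-well plates; a percent growth value below 10 was scored as active.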 Values without a mark were called inactive. The source made the active and inactive calls.

tested on: MDA-MB-468 breast; test: NCI-60 one-dose screen, 48 h (100 = growth as untreated, 0 = no growth, -100 = all killed); conditions: 10 µM unless noted

Row | SMILES | growth
1 | CNCCOc1nc2c3cnccc3cc(-c3cc(OC)c(OC)c(OC)c3)c2c2ccncc12 | -43.2% (active)
2 | O=C1/C(=C/c2ccc(Cl)cc2)COc2ccc(O)c(O)c21 | -15.3% (active)
3 | CCOC(=O)C1(C(=O)OCC)N=C(c2ccccc2)C=C1c1ccccc1 | 94.1%
4 | CCOC(=O)c1c(C)nc2ccccc2c1/C=C/c1cccs1 | -2.39% (active)
5 | Nc1cc2c(cc1N)-c1cc(N)c(N)cc1C2 | 105%
6 | C=CCN1C(=O)/C(=C\c2ccc3c(c2)CCC3)SC1=S | 116%
7 | CCN(CC)CCNCC(O)Cc1ccc(OC)cc1 (stereo unspecified) | 105%
8 | COc1cccc(/C=C2\COc3ccc(O)cc3C2=O)c1 | 66.2%
9 | NC(=O)c1c(NC(=O)c2ccccc2C(F)(F)F)sc2c1CCC(=O)C2 | 14.9%
10 | CNCCCn1c2c(c3ccc(Cl)cc3c1=O)C(=O)c1cc(OC)cnc1-2 | 67.2%
11 | O=S(=O)(NCCNc1nccc(-c2c(-c3cccc(O)c3)nc3occn23)n1)c1cccc(F)c1 | 97%
12 | COc1ccc2nc3cc(Cl)ccc3c(NCCNc3c4ccc(Cl)cc4nc4ccc(OC)cc34)c2c1 | -69.8% (active)
13 | O=C1c2c(c3c4ccccc4[nH]c3c3ccc4ccccc4c23)C(=O)N1CCN1CCNCC1 | 76.5%
14 | CCN(CC)c1ccc(C(=N)c2ccc(N(CC)CC)cc2)cc1 | -24.8% (active)
15 | CN1CCN(Cc2ccc(NC(=O)c3cncc(C#Cc4cnc5ccc(N6CCSCC6)nn45)c3)cc2C(F)(F)F)CC1 | -74.2% (active)
16 | C=CC[n+]1c(/C=C2\Sc3ccccc3N2C)sc(-c2ccccc2)c1-c1ccccc1 | 1.16% (active)
17 | CNCCCNc1nc2ccccc2c2c(=O)c3cc(F)ccc3sc12 | -57.3% (active)
18 | COC1OC(CO)C(OC)C(O)C1O (stereo unspecified) | 87.1%
19 | O=C1CCC/C=C\C[C@H]2C=C(Cl)C(=O)/C2=C/C[C@H](CCCCC(F)(F)F)OC(=O)CCC/C=C\C[C@H]2C=C(Cl)C(=O)/C2=C/C[C@H](CCCCC(F)(F)F)O1 | -72.2% [7.5 µM] (active)
20 | CC(=O)N1C(=S)NC(=O)C1Cn1c(-c2ccccc2)nc2ccccc21 (stereo unspecified) | 96.8%
21 | O=C(NCCNC(=O)Oc1cccc2ccccc12)Oc1cccc2ccccc12 | 103%
22 | O=C1CC(=O)N2CSCN(C(c3ccccc3)c3nc4ncncc4[nH]3)C2=N1 (stereo unspecified) | 102%
23 | CCN1C(=O)/C(=c2\sc3n(c2=O)C2C(NN=3)N(CC)C(=S)N2CC)c2ccccc21 (stereo unspecified) | 104%
24 | CCCCCCCCCN1C(=O)/C(=c2\sc3n(c2=O)C2C(NN=3)N(CC)C(=O)N2CC)c2ccccc21 (stereo unspecified) | 37.9%
25 | O=C(CC1(O)C(=O)Nc2c(Cl)ccc(Cl)c21)c1ccc(Cl)cc1Cl (stereo unspecified) | 103%
26 | COc1cc2nc3cc([N+](=O)[O-])ccc3c(NCCCNCC(C)(C)O)c2cc1OC | -57.7% (active)
